Key:
Test in all cases: cell viability of combination (% of vehicle); higher = less cytotoxic
Details in all cases: 1 µM; 72 h; partner dose: 10 nM
HCI01 [1] = test system: HCI01 (cells of a triple-negative basal-like breast cancer xenograft)
Method: (§1)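 PDX cells were treated for 72 h with each drug at 1 µM plus carfilzomib (10 nM; 100 nM for WHIM2). Luciferase viability is expressed as percent of vehicle.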

UCD52 [2] = test system: UCD52 (cells of a triple-negative basal-like breast cancer xenograft)
Method: as §1

WHIM30 = test system: WHIM30 (cells of a triple-negative basal-like breast cancer xenograft)
Method: as §1

HCI01 [3] = test system: HCI01; remark: listed apart in the source
Method: (§2)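 PDX cells were treated for 72 h with each drug at 1 µM plus afatinib (10 nM; 1 µM for WHIM30). Luciferase viability is expressed as percent of vehicle.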

UCD52 [4] = test system: UCD52; remark: listed apart in the source
Method: as §2

WHIM2 = test system: WHIM2 (cells of a triple-negative basal-like breast cancer xenograft)
Method: as §2

## Cc1c(Cl)cccc1Nc1ccccc1C(=O)O [Tolfenamic Acid] + CC(C)C[C@H](NC(=O)[C@H](CCc1ccccc1)NC(=O)CN1CCOCC1)C(=O)N[C@@H](Cc1ccccc1)C(=O)N[C@@H](CC(C)C)C(=O)[C@@]1(C)CO1 [Carfilzomib]
HCI01 [1]
  cell viability of combination: 74.7
UCD52 [2]
  cell viability of combination: 69.7
WHIM30
  cell viability of combination: 20.7

## COc1ccc2c(O[C@H]3CC4C(=O)N(C)CCCC/C=C\[C@H]5C[C@@]5(C(=O)NS(=O)(=O)C5CC5)NC(=O)[C@@H]4C3)cc(-c3nc(C(C)C)cs3)nc2c1C (some centres undefined) [Simeprevir] + CC(C)C[C@H](NC(=O)[C@H](CCc1ccccc1)NC(=O)CN1CCOCC1)C(=O)N[C@@H](Cc1ccccc1)C(=O)N[C@@H](CC(C)C)C(=O)[C@@]1(C)CO1 [Carfilzomib]
HCI01 [1]
  cell viability of combination: 82.7
UCD52 [2]
  cell viability of combination: 62.5
WHIM30
  cell viability of combination: 22.1

## Cc1c(C(=O)NN2CCCCC2)nn(-c2ccc(Cl)cc2Cl)c1-c1ccc(Cl)cc1 [Rimonabant] + CN(C)C/C=C/C(=O)Nc1cc2c(Nc3ccc(F)c(Cl)c3)ncnc2cc1O[C@H]1CCOC1 [Afatinib]
HCI01 [3]
  cell viability of combination: 56.7
UCD52 [4]
  cell viability of combination: 75
WHIM2
  cell viability of combination: 48.4

## CCC(NC(=O)C(C)NC)C(=O)N1CC(O)CC1Cc1c(-c2[nH]c3cc(F)ccc3c2CC2CC(O)CN2C(=O)C(CC)NC(=O)C(C)NC)[nH]c2cc(F)ccc12 (centres undefined) + CC(C)C[C@H](NC(=O)[C@H](CCc1ccccc1)NC(=O)CN1CCOCC1)C(=O)N[C@@H](Cc1ccccc1)C(=O)N[C@@H](CC(C)C)C(=O)[C@@]1(C)CO1 [Carfilzomib]
HCI01 [1]
  cell viability of combination: 61.9
UCD52 [2]
  cell viability of combination: 43
WHIM30
  cell viability of combination: 11.4

## CC(C)(C)c1ccc(C(O)CCCN2CCC(C(O)(c3ccccc3)c3ccccc3)CC2)cc1 (centres undefined) [Terfenadine] + CC(C)C[C@H](NC(=O)[C@H](CCc1ccccc1)NC(=O)CN1CCOCC1)C(=O)N[C@@H](Cc1ccccc1)C(=O)N[C@@H](CC(C)C)C(=O)[C@@]1(C)CO1 [Carfilzomib]
HCI01 [1]
  cell viability of combination: 77.1
UCD52 [2]
  cell viability of combination: 64.9
WHIM30
  cell viability of combination: 15.5

## COc1cc2nccc(Oc3ccc(NC(=O)NC4CC4)c(Cl)c3)c2cc1C(N)=O [Lenvatinib (E7080)] + CC(C)C[C@H](NC(=O)[C@H](CCc1ccccc1)NC(=O)CN1CCOCC1)C(=O)N[C@@H](Cc1ccccc1)C(=O)N[C@@H](CC(C)C)C(=O)[C@@]1(C)CO1 [Carfilzomib]
HCI01 [1]
  cell viability of combination: 97.9
UCD52 [2]
  cell viability of combination: 38.2
WHIM30
  cell viability of combination: 21.9

## CC[C@H](C)[C@H]1O[C@]2(CC[C@@H]1C)C[C@@H]1C[C@@H](C/C=C(\C)[C@@H](O[C@H]3C[C@H](OC)[C@@H](O[C@H]4C[C@H](OC)[C@@H](O)[C@H](C)O4)[C@H](C)O3)[C@@H](C)/C=C/C=C3\CO[C@@H]4[C@H](O)C(C)=C[C@@H](C(=O)O1)[C@]34O)O2 [Ivermectin] + CC(C)C[C@H](NC(=O)[C@H](CCc1ccccc1)NC(=O)CN1CCOCC1)C(=O)N[C@@H](Cc1ccccc1)C(=O)N[C@@H](CC(C)C)C(=O)[C@@]1(C)CO1 [Carfilzomib]
HCI01 [1]
  cell viability of combination: 92.6
UCD52 [2]
  cell viability of combination: 43
WHIM30
  cell viability of combination: 20.6

## Cc1c(C(=O)NN2CCCCC2)nn(-c2ccc(Cl)cc2Cl)c1-c1ccc(Cl)cc1 [Rimonabant] + CC(C)C[C@H](NC(=O)[C@H](CCc1ccccc1)NC(=O)CN1CCOCC1)C(=O)N[C@@H](Cc1ccccc1)C(=O)N[C@@H](CC(C)C)C(=O)[C@@]1(C)CO1 [Carfilzomib]
HCI01 [1]
  cell viability of combination: 78.4
UCD52 [2]
  cell viability of combination: 63
WHIM30
  cell viability of combination: 16.3

## O=C(O)c1cc(O)c(O)c(O)c1 [Gallic acid] + CN(C)C/C=C/C(=O)Nc1cc2c(Nc3ccc(F)c(Cl)c3)ncnc2cc1O[C@H]1CCOC1 [Afatinib]
HCI01 [3]
  cell viability of combination: 51.4
UCD52 [4]
  cell viability of combination: 73.6
WHIM2
  cell viability of combination: 46.3

## CS(=O)(=O)O.Cc1c(O)cccc1C(=O)NC(CSc1ccccc1)C(O)CN1CC2CCCCC2CC1C(=O)NC(C)(C)C (centres undefined) [Nelfinavir Mesylate] + CN(C)C/C=C/C(=O)Nc1cc2c(Nc3ccc(F)c(Cl)c3)ncnc2cc1O[C@H]1CCOC1 [Afatinib]
HCI01 [3]
  cell viability of combination: 44.5
UCD52 [4]
  cell viability of combination: 47.9
WHIM2
  cell viability of combination: 53.6

## Cc1cccc(CN2CCN(C(c3ccccc3)c3ccc(Cl)cc3)CC2)c1.Cl.Cl (centres undefined) [Meclizine 2HCl] + CC(C)C[C@H](NC(=O)[C@H](CCc1ccccc1)NC(=O)CN1CCOCC1)C(=O)N[C@@H](Cc1ccccc1)C(=O)N[C@@H](CC(C)C)C(=O)[C@@]1(C)CO1 [Carfilzomib]
HCI01 [1]
  cell viability of combination: 105
UCD52 [2]
  cell viability of combination: 57.2
WHIM30
  cell viability of combination: 11.7

## COC(=O)C1=C(C)NC(C)=C(C(=O)OCCN(C)Cc2ccccc2)C1c1cccc([N+](=O)[O-])c1.Cl (centres undefined) [Nicardipine HCl] + CC(C)C[C@H](NC(=O)[C@H](CCc1ccccc1)NC(=O)CN1CCOCC1)C(=O)N[C@@H](Cc1ccccc1)C(=O)N[C@@H](CC(C)C)C(=O)[C@@]1(C)CO1 [Carfilzomib]
HCI01 [1]
  cell viability of combination: 115
UCD52 [2]
  cell viability of combination: 52
WHIM30
  cell viability of combination: 13.8

## CC1(COc2ccc3c(c2)ncn3-c2ccc3cccc(N4CCC(N)CC4)c3n2)COC1 + CC(C)C[C@H](NC(=O)[C@H](CCc1ccccc1)NC(=O)CN1CCOCC1)C(=O)N[C@@H](Cc1ccccc1)C(=O)N[C@@H](CC(C)C)C(=O)[C@@]1(C)CO1 [Carfilzomib]
HCI01 [1]
  cell viability of combination: 102
UCD52 [2]
  cell viability of combination: 135
WHIM30
  cell viability of combination: 64.3

## O=C(O)CO.[NH2-].[NH2-].[Pt+2] [Nedaplatin] + CC(C)C[C@H](NC(=O)[C@H](CCc1ccccc1)NC(=O)CN1CCOCC1)C(=O)N[C@@H](Cc1ccccc1)C(=O)N[C@@H](CC(C)C)C(=O)[C@@]1(C)CO1 [Carfilzomib]
HCI01 [1]
  cell viability of combination: 71.6
UCD52 [2]
  cell viability of combination: 68.8
WHIM30
  cell viability of combination: 16.4

## CC(C)(C)c1ccc(C(=O)CCCN2CCC(OC(c3ccccc3)c3ccccc3)CC2)cc1 [Ebastine] + CC(C)C[C@H](NC(=O)[C@H](CCc1ccccc1)NC(=O)CN1CCOCC1)C(=O)N[C@@H](Cc1ccccc1)C(=O)N[C@@H](CC(C)C)C(=O)[C@@]1(C)CO1 [Carfilzomib]
HCI01 [1]
  cell viability of combination: 74
UCD52 [2]
  cell viability of combination: 59.8
WHIM30
  cell viability of combination: 15.8

## Clc1ccc(CSC(Cn2ccnc2)c2ccc(Cl)cc2Cl)cc1.O=[N+]([O-])O (centres undefined) [Sulconazole Nitrate] + CN(C)C/C=C/C(=O)Nc1cc2c(Nc3ccc(F)c(Cl)c3)ncnc2cc1O[C@H]1CCOC1 [Afatinib]
HCI01 [3]
  cell viability of combination: 62.8
UCD52 [4]
  cell viability of combination: 74.1
WHIM2
  cell viability of combination: 49.5

## CCCCCCCCc1ccc(CCC(N)(CO)CO)cc1.Cl [Fingolimod (FTY720)] + CC(C)C[C@H](NC(=O)[C@H](CCc1ccccc1)NC(=O)CN1CCOCC1)C(=O)N[C@@H](Cc1ccccc1)C(=O)N[C@@H](CC(C)C)C(=O)[C@@]1(C)CO1 [Carfilzomib]
HCI01 [1]
  cell viability of combination: 77.3
UCD52 [2]
  cell viability of combination: 61.5
WHIM30
  cell viability of combination: 16.7

## CC1(COc2ccc3c(c2)ncn3-c2ccc3cccc(N4CCC(N)CC4)c3n2)COC1 + CN(C)C/C=C/C(=O)Nc1cc2c(Nc3ccc(F)c(Cl)c3)ncnc2cc1O[C@H]1CCOC1 [Afatinib]
HCI01 [3]
  cell viability of combination: 56.3

## Cc1cn(-c2cc(NC(=O)c3ccc(C)c(Nc4nccc(-c5cccnc5)n4)c3)cc(C(F)(F)F)c2)cn1 [Nilotinib(AMN-107)] + CC(C)C[C@H](NC(=O)[C@H](CCc1ccccc1)NC(=O)CN1CCOCC1)C(=O)N[C@@H](Cc1ccccc1)C(=O)N[C@@H](CC(C)C)C(=O)[C@@]1(C)CO1 [Carfilzomib]
HCI01 [1]
  cell viability of combination: 69.1
UCD52 [2]
  cell viability of combination: 45.7
WHIM30
  cell viability of combination: 22.2

## Cl.O.O=C1Cc2cc(CCN3CCN(c4nsc5ccccc45)CC3)c(Cl)cc2N1 [Ziprasidone hydrochloride monohydrate] + CC(C)C[C@H](NC(=O)[C@H](CCc1ccccc1)NC(=O)CN1CCOCC1)C(=O)N[C@@H](Cc1ccccc1)C(=O)N[C@@H](CC(C)C)C(=O)[C@@]1(C)CO1 [Carfilzomib]
HCI01 [1]
  cell viability of combination: 79.6
UCD52 [2]
  cell viability of combination: 64.2
WHIM30
  cell viability of combination: 22.5

## CCOC(=O)c1c(CSc2ccccc2)n(C)c2cc(Br)c(O)c(CN(C)C)c12.Cl [Arbidol HCl] + CN(C)C/C=C/C(=O)Nc1cc2c(Nc3ccc(F)c(Cl)c3)ncnc2cc1O[C@H]1CCOC1 [Afatinib]
HCI01 [3]
  cell viability of combination: 55.3
UCD52 [4]
  cell viability of combination: 53
WHIM2
  cell viability of combination: 45.2

## Cc1nc(Nc2ncc(C(=O)Nc3c(C)cccc3Cl)s2)cc(N2CCN(CCO)CC2)n1 + CN(C)C/C=C/C(=O)Nc1cc2c(Nc3ccc(F)c(Cl)c3)ncnc2cc1O[C@H]1CCOC1 [Afatinib]
HCI01 [3]
  cell viability of combination: 41.5
UCD52 [4]
  cell viability of combination: 27.6
WHIM2
  cell viability of combination: 30.8

## CC1=CC(=O)c2ccccc2C1=O [Menadione] + CC(C)C[C@H](NC(=O)[C@H](CCc1ccccc1)NC(=O)CN1CCOCC1)C(=O)N[C@@H](Cc1ccccc1)C(=O)N[C@@H](CC(C)C)C(=O)[C@@]1(C)CO1 [Carfilzomib]
HCI01 [1]
  cell viability of combination: 78.2
UCD52 [2]
  cell viability of combination: 62
WHIM30
  cell viability of combination: 21.4

## CNC(=O)c1cc(Oc2ccc(NC(=O)Nc3ccc(Cl)c(C(F)(F)F)c3)cc2)ccn1.Cc1ccc(S(=O)(=O)O)cc1 [Sorafenib Tosylate] + CC(C)C[C@H](NC(=O)[C@H](CCc1ccccc1)NC(=O)CN1CCOCC1)C(=O)N[C@@H](Cc1ccccc1)C(=O)N[C@@H](CC(C)C)C(=O)[C@@]1(C)CO1 [Carfilzomib]
HCI01 [1]
  cell viability of combination: 70.3
UCD52 [2]
  cell viability of combination: 52.6
WHIM30
  cell viability of combination: 19.5

## CC1=C(C(=O)OC(C)C)C(c2cccc([N+](=O)[O-])c2)C(C(=O)OC2CN(C(c3ccccc3)c3ccccc3)C2)=C(N)N1 (centres undefined) [Azelnidipine] + CC(C)C[C@H](NC(=O)[C@H](CCc1ccccc1)NC(=O)CN1CCOCC1)C(=O)N[C@@H](Cc1ccccc1)C(=O)N[C@@H](CC(C)C)C(=O)[C@@]1(C)CO1 [Carfilzomib]
HCI01 [1]
  cell viability of combination: 112
UCD52 [2]
  cell viability of combination: 46.6
WHIM30
  cell viability of combination: 14.5

## CC[C@@]1(O)C(=O)OCc2c1cc1n(c2=O)Cc2cc3c(CN(C)C)c(O)ccc3nc2-1.Cl [Topotecan HCl] + CC(C)C[C@H](NC(=O)[C@H](CCc1ccccc1)NC(=O)CN1CCOCC1)C(=O)N[C@@H](Cc1ccccc1)C(=O)N[C@@H](CC(C)C)C(=O)[C@@]1(C)CO1 [Carfilzomib]
HCI01 [1]
  cell viability of combination: 55.9
UCD52 [2]
  cell viability of combination: 54.7
WHIM30
  cell viability of combination: 7.58

## O=C1C=CC=CC1=C1NC(=C2C=CC=CC2=O)N(c2ccc(C(=O)O)cc2)N1 [Deferasirox] + CC(C)C[C@H](NC(=O)[C@H](CCc1ccccc1)NC(=O)CN1CCOCC1)C(=O)N[C@@H](Cc1ccccc1)C(=O)N[C@@H](CC(C)C)C(=O)[C@@]1(C)CO1 [Carfilzomib]
HCI01 [1]
  cell viability of combination: 67.8
UCD52 [2]
  cell viability of combination: 61.2
WHIM30
  cell viability of combination: 23.7

Source: the supplement of paper PMC6992640
